High-throughput results from PubChem.
TRPV1 PAM: HTS Assay for Compounds that Act as Potentiators of the Vanilloid Receptor 1; TRPV1-expressing cells, Fluo-8 calcium influx, capsaicin EC20 potentiation; hit rate 0.02% among 320,000; Transient receptor potential cation channel subfamily V member 1 (Homo sapiens), Q8NER1; potentiation, % at 8.33 µM; AID 540277, 2011; in the data active = potentiation above about 80%; inconclusive = between about 30% and that limit
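Cells expressing TRPV1 were dye-loaded with Fluo-8 and read kinetically: 10 s baseline, 3 min after compound (agonist portion), then 2 min after EC20 capsaicin (allosteric enhancer portion). Calcium-bound dye fluorescence at 480/520 nm.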
TRPV1 agonist: HTS Assay for Compounds that Act as Agonists of the Vanilloid Receptor 1. Transient receptor potential cation channel subfamily V member 1 (Homo sapiens), Q8NER1. TRPV1-expressing cells, Fluo-8 calcium influx, agonist mode. activation, % at 8.33 µM. hit rate 0.19% among 320,000; in the data active = activation above about 80%; inconclusive = between about 30% and that limit
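Fluo-8 calcium influx in TRPV1-expressing cells, kinetic read (ex 480/em 520 nm). Compound added and read 3 min for agonist activity, followed by capsaicin at EC20 final and 2 min further read for enhancement.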
gsp agonist: qHTS for Agonist of gsp, the Etiologic Mutation Responsible for Fibrous Dysplasia/McCune-Albright Syndrome: qHTS | gsp mutant cells, cAMP HTRF, 30 min | Potency, µM (highest dose often 76.9 µM), usual class: activators | hit rate 0.13% among 340,000 | AID 624287, 2012; active = well fitted activation curve with a large enough effect; inconclusive = small, poorly fitted or top-dose-only effect, or another doubt; inactive = no such curve, though single readings can be large or run the other way; cell line not stated here;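 also: phosphodiesterase inhibitor Ro 20-1724 added with compounds to block cAMP breakdown; nearly all actives have a fitted effect of over 60% in size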
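Cells in DMEM/10% FBS with G418 were pretreated with compounds in DMSO plus […] (300 uM stock) for 30 min at 37C. cAMP was measured by HTRF (cAMP-d2 plus anti-cAMP antibody-K) after 30 min at room temperature.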
RXFP1 antag: qHTS Assay for Antagonists of the Relaxin Receptor RXFP1 | activity change, negative = inhibition, % at 57.5 µM | HEK293-RXFP1, relaxin-stimulated cAMP HTRF, 30 min; active compounds read low | hit rate 0.59% among 350,000 | Relaxin receptor 1 (Homo sapiens), Q9HBX9;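 active = activity change of -60% or lower, but not beyond a set lower limit; inconclusive = change between -60% and -40%, or beyond the set limit; inactive = change above -40%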
Target sequence (Q9HBX9 whole entry, looked up): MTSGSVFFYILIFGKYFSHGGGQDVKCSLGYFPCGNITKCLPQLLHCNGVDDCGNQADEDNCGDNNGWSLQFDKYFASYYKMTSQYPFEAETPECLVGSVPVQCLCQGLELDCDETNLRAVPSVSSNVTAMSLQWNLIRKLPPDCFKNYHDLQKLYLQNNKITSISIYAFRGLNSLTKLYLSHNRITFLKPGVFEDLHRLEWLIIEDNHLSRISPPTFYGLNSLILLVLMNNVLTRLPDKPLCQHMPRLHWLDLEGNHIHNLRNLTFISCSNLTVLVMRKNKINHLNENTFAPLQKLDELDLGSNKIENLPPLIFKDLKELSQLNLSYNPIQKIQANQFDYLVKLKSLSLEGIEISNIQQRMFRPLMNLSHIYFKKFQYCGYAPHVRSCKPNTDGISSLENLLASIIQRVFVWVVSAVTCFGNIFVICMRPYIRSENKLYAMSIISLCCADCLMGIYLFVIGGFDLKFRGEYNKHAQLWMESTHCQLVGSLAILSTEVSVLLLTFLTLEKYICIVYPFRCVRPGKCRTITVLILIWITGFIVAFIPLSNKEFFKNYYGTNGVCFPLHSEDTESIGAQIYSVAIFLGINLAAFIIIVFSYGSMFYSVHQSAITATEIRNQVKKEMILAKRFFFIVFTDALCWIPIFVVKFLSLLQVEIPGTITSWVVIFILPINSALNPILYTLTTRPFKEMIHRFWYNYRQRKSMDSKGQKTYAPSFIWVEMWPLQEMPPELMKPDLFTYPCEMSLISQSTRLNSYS
RXFP1 ag: qHTS Assay for Agonists of the Relaxin Receptor RXFP1. HEK293T-RXFP1 cAMP TR-FRET, 30 min; response scale: percent of porcine relaxin response, buffer zero. Potency, µM (doses to about 57.5 µM), actives largely listed as activators. hit rate 0.3% among 370,000; active = well fitted activation curve with a large enough effect; inconclusive = small, poorly fitted or top-dose-only effect; also: nearly all actives have a fitted effect of over 60% in size
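cAMP rise read by TR-FRET after 30 min, 37C compound exposure (up to 58 uM) in RXFP1-transfected HEK293 cells with Ro 20174 present. EC50 from Hill-equation fits, with 29 nM porcine relaxin as 100% and buffer as basal.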
gsp antag: qHTS for Antagonists of gsp, the Etiologic Mutation Responsible for Fibrous Dysplasia/McCune-Albright Syndrome: qHTS. gsp-mutant cells, cAMP HTRF, 30 min. Potency, µM (titrated, usually from 76.9 µM), actives largely listed as inhibitors. hit rate 0.4% among 340,000. AID 624288, 2012; calls by dose curve; cell line not stated here;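 also: intracellular cAMP measured with PDE inhibitor Ro 20-1724 present during compound exposure; nearly all actives have a fitted effect of over 65% in size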
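Cells in G418 medium, seeded 16-24 h, 37C; buffer exchange to DPBS + 1 mM CaCl2, 0.5 mM MgCl2, 0.05% BSA; cpds in DMSO + […] (300 uM stock), 30 min 37C; HTRF cAMP detection.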
A number is an active result; [ ] = dose if it differs, or a comment. Shown are actives, neighbours in structure and some others; about 1.1% of the full set was active somewhere.

Results for Cc1cccc(CSc2ccc3nnc(-c4cccs4)n3n2)c1 ?
TRPV1 PAM: inactive; TRPV1 agonist: inactive; gsp agonist: inactive; RXFP1 antag: inactive; RXFP1 ag: inactive; gsp antag: inactive

What do the screens show for `CN1C[C@@H]2[C@@H]3C(=O)N(C)C(=O)[C@@H]3[C@](Cc3ccccc3)(C1=O)N2C(=O)c1ccc(Cl)cc1`?
gsp agonist: inactive; gsp antag: inactive

Results for CCOC(=O)c1nc(N/N=C/c2ccccc2)sc1Br ?
TRPV1 PAM: inactive; TRPV1 agonist: inactive; gsp agonist: inactive; RXFP1 antag: inactive; RXFP1 ag: inactive; gsp antag: inactive

Results for CCOc1ccc(S(=O)(=O)N2CCC(C(=O)NCCc3ccccc3)CC2)cc1 ?
TRPV1 PAM: inactive; TRPV1 agonist: inactive; gsp agonist: inactive; RXFP1 antag: inactive; RXFP1 ag: inactive; gsp antag: inactive

How did CCCCCCCCCn1c2c(c(=N)c3c1CCC3)CCCC2 do in these assays?
TRPV1 PAM: inactive; TRPV1 agonist: inactive; gsp agonist: inconclusive; RXFP1 antag: -81.4; RXFP1 ag: inactive; gsp antag: inactive

What do the screens show for `COc1cc2c(cc1OC)C1O[C@](c3ccsc3)(C2)OC2=C1C(=O)OC1(CCCCC1)C2`?
TRPV1 PAM: inactive; TRPV1 agonist: inactive; RXFP1 ag: inactive[11.5 µM]

What do the screens show for `CCOCCn1ccc2c(OCC(=O)Nc3ccc(OC)c(OC)c3)cccc2c1=O`?
TRPV1 PAM: inactive; TRPV1 agonist: inactive; gsp agonist: inactive[15.4 µM]; RXFP1 antag: inactive; RXFP1 ag: inactive; gsp antag: 35µM

Results for CCOC(=O)c1[nH]c2c(c1Cc1ccccc1)C(=O)CC(c1ccc(C(C)(C)C)cc1)C2 (stereo not given) ?
RXFP1 antag: -64; RXFP1 ag: inactive

Results for O=C(/C=C1\C(=O)Nc2ccccc21)/C=C1\C(=O)Nc2ccccc21 ?
TRPV1 PAM: inactive; TRPV1 agonist: inactive; gsp agonist: inconclusive; RXFP1 antag: inactive; RXFP1 ag: inactive; gsp antag: inactive

Results for COc1ccc(C(CCNC(C)c2ccccc2)c2ccc(F)cc2)cc1 (stereo not given) ?
TRPV1 PAM: inactive; TRPV1 agonist: inactive; gsp agonist: inactive; RXFP1 antag: -66; RXFP1 ag: inactive; gsp antag: inactive

How did COc1ccc(CCNC(=O)C2CCC(=O)N(C3CCCCCC3)C2)cc1 (stereo not given) do in these assays?
TRPV1 PAM: inactive; TRPV1 agonist: inactive; gsp agonist: inconclusive; RXFP1 antag: inactive; RXFP1 ag: inactive; gsp antag: 50µM

What do the screens show for `O=c1oc2ccccc2cc1-c1csc(NN=C2CCCC2)n1`?
TRPV1 PAM: inactive; TRPV1 agonist: inactive; gsp agonist: inactive; RXFP1 antag: inactive; RXFP1 ag: inactive; gsp antag: inactive

How did CC(C)(C)c1ccc(C(=O)/C(C#N)=C/c2cccs2)cc1 do in these assays?
TRPV1 PAM: inactive; TRPV1 agonist: inconclusive; gsp agonist: inactive; RXFP1 antag: -86.8; RXFP1 ag: inactive; gsp antag: inactive

Results for Cc1cc(C)cc(C(=O)NC(=S)Nc2ccc(Cc3ccncc3)cc2)c1 ?
TRPV1 PAM: inactive; TRPV1 agonist: inactive; gsp agonist: inactive; RXFP1 antag: inactive; RXFP1 ag: inactive; gsp antag: inactive

Results for Cc1oc(-c2cccs2)nc1CS(=O)CC(=O)NCCc1ccccc1 (stereo not given) ?
TRPV1 PAM: inactive; TRPV1 agonist: 87.4; gsp agonist: inconclusive; RXFP1 antag: inactive; RXFP1 ag: inactive; gsp antag: inactive

What do the screens show for `COc1cccc(Nc2nc3ccccc3nc2NS(=O)(=O)c2cccs2)c1`?
TRPV1 PAM: inactive; TRPV1 agonist: inactive; gsp agonist: inactive; RXFP1 antag: inactive; RXFP1 ag: inactive; gsp antag: 14µM

How did CSc1nc(N(C)CCO)c2sc3nc(-c4ccco4)c4c(c3c2n1)CCC4 do in these assays?
TRPV1 PAM: inactive; TRPV1 agonist: inactive; gsp agonist: inconclusive; RXFP1 antag: inactive; RXFP1 ag: inactive; gsp antag: inactive

Results for O=C(NCc1n[nH]c(=S)n1-c1ccc(Cl)c(Cl)c1)c1ccc(S(=O)(=O)N2CCCCC2)cc1 ?
TRPV1 PAM: inactive; TRPV1 agonist: inactive; gsp agonist: inactive; RXFP1 antag: -60; RXFP1 ag: inactive; gsp antag: inactive

How did O=C(CCSc1ccc(Cl)cc1)N1CCN(S(=O)(=O)c2ccccc2)CC1 do in these assays?
TRPV1 PAM: inactive; TRPV1 agonist: inconclusive; gsp agonist: inactive; RXFP1 antag: inactive; RXFP1 ag: inactive; gsp antag: inactive

Results for Cc1cccc(CS(=O)(=O)c2ncc(Cl)c(C(=O)NCc3ccc4c(c3)OCO4)n2)c1 ?
TRPV1 PAM: inactive; TRPV1 agonist: inactive; gsp agonist: inactive; RXFP1 antag: -87; RXFP1 ag: inactive; gsp antag: inactive

How did CC(C)CCN1C(=O)c2ccc(C(=O)Nc3cc(C(=O)O)cc(C(=O)O)c3)cc2C1=O do in these assays?
TRPV1 PAM: inactive; TRPV1 agonist: inactive; gsp agonist: inactive[15.4 µM]; RXFP1 antag: inactive; RXFP1 ag: inactive; gsp antag: inactive

Results for COC(CNC(=O)c1ccc(-n2c(=S)[nH]c3ccccc3c2=O)cc1)OC ?
TRPV1 PAM: inactive; TRPV1 agonist: inactive; gsp agonist: inactive[15.4 µM]; RXFP1 antag: -75; RXFP1 ag: inactive; gsp antag: inactive

What do the screens show for `Cc1ccc(-c2nc3cc(NC(=O)C(C)C)ccc3o2)cc1`?
TRPV1 PAM: inactive; TRPV1 agonist: inactive; gsp agonist: inactive; RXFP1 antag: inactive; RXFP1 ag: inactive; gsp antag: inactive[15.4 µM]

How did Cc1ccccc1-c1n[nH]c(=S)o1 do in these assays?
TRPV1 PAM: inactive; TRPV1 agonist: inactive; gsp agonist: inconclusive; RXFP1 antag: inactive; RXFP1 ag: 15.8µM; gsp antag: inactive

What do the screens show for `O=C(CSc1nc2c([nH]c3ccccc32)c(=O)n1-c1ccc(Cl)cc1)c1ccccc1`?
RXFP1 ag: inactive

Results for O=C(Nc1ccc(S(=O)(=O)N2CCOCC2)cc1)c1cc(-c2cc(Cl)ccc2O)n[nH]1 ?
TRPV1 PAM: inactive; TRPV1 agonist: inactive; gsp agonist: inactive; RXFP1 antag: -60; RXFP1 ag: inactive; gsp antag: inconclusive

Results for COc1ccc(Cl)cc1-c1n[nH]c(=S)o1 ?
TRPV1 PAM: inactive; TRPV1 agonist: inactive; gsp agonist: 14.1µM; RXFP1 antag: inactive; RXFP1 ag: 6.31µM; gsp antag: inactive

How did CC(C)(C)OC(=O)N[C@@H](Cc1ccccc1)C(=O)NCC1CCC(C(=O)N[C@@H](CC(=O)O)C(=O)O)CC1 (stereo not given in full) do in these assays?
TRPV1 PAM: inactive; TRPV1 agonist: inactive; gsp agonist: inactive; RXFP1 antag: inactive; RXFP1 ag: inactive; gsp antag: inactive
